Screening data: PubChem, National Center for Advancing Translational Sciences (NCATS)
A selection: hits, their analogues and other compounds. The true share with any hit is near 15%.
RORg inh: blocks mouse ROR gamma transcriptional activity; P51450; Drosophila S2 Gal4-RORgamma UAS-luciferase reporter, 20 h; Potency, µM (series often up to 53.6 µM), without a hit: top-dose activity change, negative = inhibition, most hits filed as inhibitors; hit rate 5.4% among 310,000; further: nearly all actives have a fitted effect of over 60% in size
Target sequence (P51450 whole entry, looked up, the tested form may be a part): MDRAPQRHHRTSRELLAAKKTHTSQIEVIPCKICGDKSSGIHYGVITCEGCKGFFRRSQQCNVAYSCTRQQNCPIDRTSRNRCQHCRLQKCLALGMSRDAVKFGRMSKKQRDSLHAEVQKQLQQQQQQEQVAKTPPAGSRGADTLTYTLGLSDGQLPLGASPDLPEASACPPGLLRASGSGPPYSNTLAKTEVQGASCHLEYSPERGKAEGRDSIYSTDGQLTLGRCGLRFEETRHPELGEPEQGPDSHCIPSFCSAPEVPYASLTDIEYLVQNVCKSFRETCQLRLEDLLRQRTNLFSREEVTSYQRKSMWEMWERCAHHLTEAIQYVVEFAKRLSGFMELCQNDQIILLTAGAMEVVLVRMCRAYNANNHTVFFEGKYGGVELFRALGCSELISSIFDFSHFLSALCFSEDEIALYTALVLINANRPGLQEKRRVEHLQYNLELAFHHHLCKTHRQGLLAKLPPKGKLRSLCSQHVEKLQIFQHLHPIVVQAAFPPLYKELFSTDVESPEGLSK
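Stably transfected Drosophila Schneider cells are the test system, with ROR gamma fused to Gal4 and luciferase under UAS control; luminescence is read after 20 hr of 700 uM copper sulfate induction at ambient temperature.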
DT40 TDP1 CPT: growth inhibition of DT40 Tdp1-/-;hTDP1 cells with camptothecin (screen for TDP1 inhibitors); hit rate 12% among 420,000; Potency, µM (series often up to 46.2 µM), for the others: at the top dose activity change, negative = growth inhibition, hits mostly inhibitors; chicken DT40 Tdp1-/-;hTDP1 cells + 20 nM CPT, ATP luminescence, 48 h; AID 686979; further: nearly all actives have a fitted effect of over 55% in size
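Chicken DT40 Tdp1-/- cells complemented with human TDP1, 400 cells/well, exposed to compounds plus 20 nM camptothecin for at least 48 h at 37 C; viability read as ATP content by CellTiter-Glo luminescence.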
TDP1 cell noCPT: qHTS for Inhibitors of human tyrosyl-DNA phosphodiesterase 1 (TDP1): qHTS in cells in absence of CPT. DT40 Tdp1-/- hTDP1 cells, no CPT, ATP luminescence, 48 h. hit rate 15% among 420,000. AID 686978, 2013. Potency, µM (titrated, usually from 46.2 µM), for the others: at the top dose activity change, negative = growth inhibition, hits mostly inhibitors; further: nearly all actives have a fitted effect of over 55% in size
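Stably hTDP1-transfected Tdp1-null chicken DT40 cells were treated with library compounds minus camptothecin and grown for at least 48 hr at 37 °C, after which cellular ATP was quantified by luminescence.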
12-LOX inh: blocks human arachidonate 12S-lipoxygenase; hit rate 1.1% among 580,000; purified 12hLO, xylenol orange hydroperoxide absorbance; Potency, µM (highest dose often 108 µM), inactives show top-dose activity change, negative = inhibition, hits mostly inhibitors; P18054
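Purified human 12hLO at 150 nM in 25 mM Hepes, 0.01% Triton X-100, pH 7.0, preincubated 15 min at room temperature with compound. Reaction started with 40 uM arachidonic acid, 30 min at room temperature. Hydroperoxide measured by Fe-xylenol orange, 573/405 nm absorbance ratio.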
ELG1 repair inh: blocks ELG1-dependent DNA repair in HEK293T cells. Potency, µM (top dose mostly 46.1 µM), inactives show top-dose activity change, negative = inhibition, hits mostly inhibitors. AID 504467. HEK293T ELG1-luciferase reporter, luminescence, 16 h; DNA damage induced by 5-fluorouridine. hit rate 2.3% among 330,000; further: nearly all actives have a fitted effect of over 55% in size
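5-Fluorouridine DNA damage + compound/DMSO, 2,000 cells/well, 16 h, 37 °C/5% CO2. ONE-Glo, 30 min RT, luminescence. Readout = decrease in reporter signal.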
Gal4-VP16 FLuc: Gal4-VP16 reporter inhibition counter-screen; Drosophila S2 Gal4-VP16 UAS-luciferase, luminescence, 20 h; Potency, µM (doses to about 53.6 µM), inactives show top-dose activity, negative = inhibition, hits mostly inhibitors; hit rate 3.5% among 310,000; AID 2546;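 further: Gal4-VP16 expression switched on by copper sulfate through the metallothionein promoter; nearly all actives have a fitted effect of over 50% in size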
Active calls of the source: *; ? = inconclusive; nt = not tested or not shown; ! = not confirmed by another sample; [ ] = remark or other dose. The call rests on the fitted dose curve; in most records, active means well fitted curve in the direction sought with a large enough effect; inconclusive means small, poorly fitted or top-dose-only effect, or another doubt; inactive means no such curve, though single readings can be large; an effect the other way counts as inactive or inconclusive. On the % scale 0 is the no-effect control and ±100 the full control effect; potency means the concentration at half of the fitted maximal effect.

SMILES | RORg inh | DT40 TDP1 CPT | TDP1 cell noCPT | 12-LOX inh | ELG1 repair inh | Gal4-VP16 FLuc
Cc1ccc(-c2nn(CC(=O)NC(C)(C)C)c(=O)c3ccccc23)cc1S(=O)(=O)N(C)C | nt | nt | nt | 16% | nt | nt
CCOC(=O)Nc1sc2nc(C)cc(C)c2c1-n1cccc1 | -4% | 23µM* | 9.2µM* | -18% | ? | 0%
Cc1cc(C(=O)COC(=O)Cc2n[nH]c(=O)c3ccccc23)c(C)n1CC(F)(F)F | nt | -23% | -25% | -27% | 3% | nt
O=C(NCCc1ccccc1)c1cnn(-c2ccc(F)cc2)c1-n1cccc1 | nt | nt | nt | -16% | nt | nt
COc1cccc(-c2csc(N3CCN(C(=S)Nc4ccc(Cl)cc4)CC3)n2)c1 | ? | ? | ? | -17% | ? | ?
CC1CCCN(C(=O)c2nn(C)c3c2CSc2ccccc2-3)C1 (configuration not stated) | 20% | -17% | -1% | ? | ? | ?
COc1ccc2c(c1)[C@H]1[C@H](CO2)[C@H](c2ccccc2)[C@]2(C)C(=O)Nc3ccccc3C(=O)N12 | nt | ? | ? | -14% | ? | nt
CC(C)c1ccc(C(=O)Nc2ccc(N3CCOCC3)cc2)cc1 | ? | 18µM* | 21µM* | ? | 15% | 6%
O=C(Cn1cnc2c(Cl)cc(Cl)cc2c1=O)N1CCCC1c1ccc2c(c1)OCCO2 (configuration not stated) | nt | nt | nt | -9% | nt | nt
Cc1cc(C)nc(N(C#N)CCOc2ccccc2)n1 | ? | ? | ? | 14% | nt | -9%
O=C(CCCc1ccccc1)N1CCC2(CC1)CC(Cc1nc(-c3cccnc3)no1)CCO2 (configuration not stated) | nt | nt | nt | 25% | nt | nt
CCc1c(Cc2ccccc2)ncn1CCc1ccccc1OC | nt | nt | nt | -12% | nt | nt
CN(Cc1ccccc1Cl)C(=O)C1CC(=O)N(c2ccc3c(c2)OCCO3)C1 (configuration not stated) | nt | ? | -22% | ? | 12% | nt
Cc1ccc(C)c(N2CCN(S(=O)(=O)c3csc(C(N)=O)c3)CC2)c1 | 1% | 16µM*! | ? | -10% | ? | -14%
O=C(c1ccc(Cl)cc1)N1CC2(CCN(C3CCCCC3)CC2)Cc2ccccc21 | nt | nt | nt | -2%[6.33 µM] | nt | nt
NC(=O)c1ccc(C(=O)N/N=C(/Cc2ccccc2)c2ccccc2)cc1 | 38% | -2% | -2% | nt | 14% | 17%
OC(CNc1ccccc1)COc1ccc(OCC(O)CNc2ccccc2)cc1 (configuration not stated) | 32% | 13µM* | 8.2µM* | -3% | ? | ?
Cc1ccc(CS(=O)(=O)c2ccc(C(=O)N3CCCCC3)cc2[N+](=O)[O-])cc1 | -13% | ? | ? | 97% | -23% | -4%
CSc1nc(C)nc2c1c(=O)n(C)c(=O)n2CC(C)C | nt | nt | nt | 4% | nt | nt
O=C(CN(C1CC1)S(=O)(=O)c1ccc(S(=O)(=O)NC2CCCCC2)cc1)Nc1ccccc1 | ? | ? | ? | 1% | ? | 1%
O=C(c1cc(C(F)(F)F)cc(C(F)(F)F)c1)N1CCC2(CC1)CN(c1ccccn1)C2 | -38% | 4.6µM* | 5.2µM* | ? | nt | 16µM*
Cc1cccc(-n2c(-c3csc(C)c3C)n[nH]c2=S)c1 | 2.5µM* | 2% | -24% | ? | -12% | 11µM*
CC(C)N(Cc1nc(-c2ccc(Cl)cc2)no1)C(=O)c1ccco1 | nt | ? | 23µM* | -16% | nt | nt
CNC(=S)NNC(=O)c1oc2nc(-c3ccccc3)cc(C)c2c1N | -28% | 6% | ? | 14% | 0% | 3%
O=C(c1cc(F)cc(F)c1)N1CCC(N2CC3CC(C2)[C@H]2CCCC(=O)N2C3)CC1 (some centres not stated) | nt | nt | nt | 38% | nt | nt
SMILES | RORg inh | DT40 TDP1 CPT | TDP1 cell noCPT | 12-LOX inh | ELG1 repair inh | Gal4-VP16 FLuc
N#C/C(=C/c1ccc(Cl)cc1)C(=O)OCC(=O)N1CCOCC1 | nt | nt | nt | -1% | nt | nt
Cc1nc2cc(NS(=O)(=O)c3ccc(C)c(C)c3)ccc2o1 | nt | nt | nt | 4% | nt | nt
O=C(CSC1CCCCC1)c1ccc(O)cc1O | nt | nt | nt | 45µM* | nt | nt
O=C(c1cccc(F)c1)N1CCC2(CC1)CCN(c1ccncc1)CC2 | -10% | 7.3µM* | 18µM* | -16%[57.4 µM] | nt | 0%
Cn1c(=O)c2ccnn2c2ccc(C(=O)NCCN3CCC(N4CCCCC4)CC3)cc21 | nt | nt | nt | 33% | nt | nt
CCOC(=O)COc1ccc(S(=O)(=O)NCc2cccnc2)cc1 | -14% | 0% | -6% | 3%[57.4 µM] | 0% | 1%
CSc1ccc(CN2CCC(n3nccc3NC(=O)CCCc3ccccc3)CC2)cc1 | 37% | 23µM* | ? | 3% | -16% | ?
Cc1cc(Cl)ccc1OCCCC(=O)NO | -43% | 8.2µM* | 18µM* | ? | ? | -5%
Cc1ccc(C2C3=C(NCCN=C3c3ccccc3)C(=O)N2c2ccccc2)cc1 (configuration not stated) | -7% | 21µM* | 23µM* | 17% | ? | -4%
CCCCNc1c(CCc2ccccc2)nc2nc(C)cc(C)n12 | nt | 18µM* | ? | -30% | nt | nt
CCCn1c(NC(=O)CCS(=O)(=O)c2ccc(C)cc2)nc2ccccc21 | nt | ? | ? | ? | -13% | nt
CCc1ccc(CNC(=O)c2cc3cc(C)ccc3[nH]2)cc1 | nt | nt | nt | 35µM* | nt | nt
Cc1cccc(C(=O)NN(C)c2nc(-c3ccccc3)nnc2C(F)(F)F)c1 | -3% | 21µM* | 2.6µM* | -14% | -7% | -6%
Cc1ccc(Cn2cnc3nc4c(cc3c2=O)CC(C)CC4)cc1 (configuration not stated) | nt | 21µM* | 15µM* | 2% | nt | nt
O=S(=O)(c1cccc2ccccc12)N1CCN(c2nc(-c3cccs3)nc3ccccc23)CC1 | nt | ? | 10µM* | nt | nt | nt
